The source of these data is PubChem BioAssay (NCI).

Some test systems named below: T-47D breast; BT-549 breast; MDA-MB-435 melanoma; SW-620 colon; MCF7 breast; HCT-116 colon; HCC-2998 colon; KM12 colon; MDA-MB-468 breast.
What all share (experiment): NCI-60 one-dose screen, 48 h (100 = growth as untreated, 0 = no growth, -100 = all killed)
What all share (conditions): 10 µM

Molecules are shown by their SMILES. About 83,000 compounds went through this panel and 20% of them were active in at least one assay; those are over-represented in the sample as a whole.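 Step 1: grow cells in 96-well plates. Step 2: add test compound at a single concentration. Step 3: incubate 48 h. Step 4: record percent growth.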 Values without a mark were called inactive. Activity calls are given as the source filed them. The calls were made as follows: active = growth percent below 10; inactive = the rest.

`O=C(Nc1ccc(I)cc1F)c1cc(-c2ccc(F)cc2F)ccc1O`: the growth was -22.7% (active) with T-47D breast; -12.5% (active) with BT-549 breast; 0.752% (active) in the test on MDA-MB-435 melanoma; 10.1% in the test with SW-620 colon; -12.8% (active) in the test on MCF7 breast; 17.2% with HCT-116 colon. The growth in the test with HCC-2998 colon is 5.11% (active); in the test on KM12 colon, 6.39% (active); with MDA-MB-468 breast it was -26.8% (active).

Take `CCOC(=O)CNC(=O)CN(Cc1ccccc1)C(=O)[C@@]1(C)CCC[C@]2(C)[C@H]3CC4C(C(C)C)=C[C@]3(CC[C@H]21)[C@@H]1C(=O)CCC(=O)[C@H]41`: the growth was 52.2% with T-47D breast; 67.8% in the test on BT-549 breast; 70.6% in the test on MDA-MB-435 melanoma; 49.8% in the test on SW-620 colon; 13.1% in the test with MCF7 breast; 36.5% in the test on HCT-116 colon. Besides, the growth in the test with HCC-2998 colon was 37.8%; in the test with KM12 colon it was 77.7%; in the test on MDA-MB-468 breast, 3.12% (active).

`CCN(CC)CCOc1ccc(C(=C(C)c2ccccc2)c2ccc(OCCN(CC)CC)cc2)cc1`: the growth was -85.3% (active) in the test on T-47D breast; 50.4% in the test on BT-549 breast; -83% (active) in the test on MDA-MB-435 melanoma; -4.84% (active) in the test on SW-620 colon; -61.8% (active) in the test on MCF7 breast; 6.73% (active) with HCT-116 colon. In addition, the growth with HCC-2998 colon is -5.25% (active); in the test on KM12 colon, 0.838% (active); in the test with MDA-MB-468 breast, -18.5% (active).

Turning to `Nc1nc(Nc2ccc(Cl)cc2)nn1Cc1cccc(Br)c1`, the growth was 19.3% with T-47D breast; 34.2% in the test with BT-549 breast; 36.7% with MDA-MB-435 melanoma; 61.9% in the test on SW-620 colon; 18.2% in the test on MCF7 breast; 35.2% in the test with HCT-116 colon. Besides, the growth with HCC-2998 colon is 5.71% (active); in the test on KM12 colon, 16.7%; in the test with MDA-MB-468 breast, 28.1%.

Consider `CC(=O)Oc1ccccc1C(=O)Oc1ccc(C(=O)/C=C/c2ccncc2)cc1`, for which the growth was 54.9% in the test with T-47D breast; 31% in the test with BT-549 breast; 23.2% in the test on MDA-MB-435 melanoma; 6.33% (active) in the test on SW-620 colon; 0.657% (active) in the test with MCF7 breast; -28.5% (active) in the test on HCT-116 colon. Besides, the results for the growth in the test on HCC-2998 colon, with KM12 colon and in the test with MDA-MB-468 breast were -14% (active), 22% and -59.3% (active), respectively.

`Clc1ccc(/C=N/Nc2ncnc3sc4c(c23)CCN(Cc2ccccc2)C4)cc1`: the growth in the test on T-47D breast is -0.297% (active); in the test with BT-549 breast, -6.23% (active); with MDA-MB-435 melanoma, -45.3% (active); with SW-620 colon it was -74% (active); in the test on MCF7 breast, -47.5% (active); in the test with HCT-116 colon, -93.5% (active). For the same compound, the growth is 19.8% in the test with HCC-2998 colon, -26.9% (active) in the test with KM12 colon and -62.4% (active) with MDA-MB-468 breast.

Consider `Nc1nc(-c2ccccc2)cc(-c2cc3ccccc3nc2Cl)n1`, for which the growth was 73.7% in the test on T-47D breast; 82.2% in the test on BT-549 breast; 94.9% in the test on MDA-MB-435 melanoma; 62.7% in the test on SW-620 colon; 18.4% with MCF7 breast; 33.7% with HCT-116 colon. Also, the growth with HCC-2998 colon was 103%; in the test on KM12 colon, 71.7%; with MDA-MB-468 breast, 77%.

Turning to `COc1ccc2[nH]cc(/C=N/Nc3ccc(Br)cn3)c2c1`, the growth was 22.3% in the test on T-47D breast; -2.65% (active) in the test with BT-549 breast; 13.8% in the test with MDA-MB-435 melanoma; 19.2% with SW-620 colon; 3.69% (active) in the test with MCF7 breast; 8.63% (active) with HCT-116 colon. Moreover, the growth in the test with HCC-2998 colon was 10.2%; in the test on KM12 colon, -0.565% (active); in the test with MDA-MB-468 breast, -40.9% (active).

Turning to `O=C(CSc1nnc(-c2ccc3nc(-c4ccccc4)[nH]c3c2)o1)Nc1ccc(Br)cc1`, the growth in the test with T-47D breast was 62.8%; with BT-549 breast, 95.9%; in the test on MDA-MB-435 melanoma, 63.4%; in the test with SW-620 colon, 2.94% (active); in the test on MCF7 breast it was 28.4%; in the test with HCT-116 colon, 19.1%. Besides, the values for the growth with HCC-2998 colon, in the test on KM12 colon and in the test with MDA-MB-468 breast were 90.2%, 53.9% and 83.2%, respectively.

Take `Nc1nnc(-c2c[nH]c3ncccc23)c(-c2c[nH]c3ccc(Br)cc23)n1`: the growth in the test with T-47D breast is 22.4%; with BT-549 breast, 38.6%; in the test with MDA-MB-435 melanoma, 47.2%; with SW-620 colon it was 54.9%; in the test with MCF7 breast, 22.5%; in the test on HCT-116 colon it was 21.9%. The growth with HCC-2998 colon was 74.5%; in the test with KM12 colon, 39.3%; in the test with MDA-MB-468 breast, 50.4%.

Regarding `C=CC(=O)Nc1nc(-c2cccc(NS(=O)(=O)c3cccc4c(N(C)C)cccc34)c2)cs1`, the growth was 0.269% (active) with T-47D breast; -75.6% (active) with BT-549 breast; -92.4% (active) with MDA-MB-435 melanoma; -80.6% (active) in the test on SW-620 colon; -82.1% (active) in the test with MCF7 breast; -90.3% (active) with HCT-116 colon. For the same compound, the growth with HCC-2998 colon was -88.1% (active); in the test on KM12 colon it was -44% (active); with MDA-MB-468 breast, -87.8% (active).

For `Cc1cccc(NC(=O)CSc2nc3ccc(F)cc3c(=O)n2-c2ccc(Cl)cc2)c1C`, the growth was 91.5% in the test with T-47D breast; 32% with BT-549 breast; 83.4% in the test with MDA-MB-435 melanoma; 80.1% with SW-620 colon; 69.5% with MCF7 breast; 44.8% in the test with HCT-116 colon. The growth in the test on HCC-2998 colon is 94.5%; with KM12 colon it was 88.8%; with MDA-MB-468 breast it was 80.7%.

`Cc1ccc(-c2nc(Nc3ccc(S(N)(=O)=O)cc3)c3ccccc3n2)cc1`: the growth was 40.5% with T-47D breast; 75.7% with BT-549 breast; 57% in the test on MDA-MB-435 melanoma; 32.2% with SW-620 colon; 26.7% with MCF7 breast; 34.7% in the test on HCT-116 colon. Also, the results for the growth in the test on HCC-2998 colon, with KM12 colon and in the test with MDA-MB-468 breast were -9.82% (active), 0.051% (active) and 44.2%, respectively.

Regarding `CN1CCN(Cc2ccc(NC(=O)c3cncc(C#Cc4cnc5ccc(N[C@H]6CCOC6)nn45)c3)cc2C(F)(F)F)CC1`, the growth is -64.7% (active) in the test on T-47D breast; -67.7% (active) in the test on BT-549 breast; -79.6% (active) with MDA-MB-435 melanoma; -69.8% (active) in the test on SW-620 colon; -84.4% (active) with MCF7 breast; -62.6% (active) in the test with HCT-116 colon. Moreover, the growth was -96.4% (active) in the test on HCC-2998 colon, -89.7% (active) in the test with KM12 colon and -94% (active) in the test on MDA-MB-468 breast.
